The record followed here is PubChem BioAssay AID1347165 (National Center for Advancing Translational Sciences (NCATS), 2019).

The whole screen tested about 220,000 compounds, of which about 5,700 (2.6%) were called active. A call without a number means that no potency is given here. Inconclusive results (about 18%) are left out. The call rests on the fitted dose curve; in most records, active means well fitted inhibition curve with a large enough effect; inconclusive means small, poorly fitted or top-dose-only effect; inactive means no such curve, though single readings can be large or run the other way. This excerpt belongs to a sample that is enriched for actives.
Potency means the concentration at half of the fitted maximal effect.

Chain of Lysine-specific demethylase 5B (Homo sapiens) (Q9UGL1 whole entry, looked up): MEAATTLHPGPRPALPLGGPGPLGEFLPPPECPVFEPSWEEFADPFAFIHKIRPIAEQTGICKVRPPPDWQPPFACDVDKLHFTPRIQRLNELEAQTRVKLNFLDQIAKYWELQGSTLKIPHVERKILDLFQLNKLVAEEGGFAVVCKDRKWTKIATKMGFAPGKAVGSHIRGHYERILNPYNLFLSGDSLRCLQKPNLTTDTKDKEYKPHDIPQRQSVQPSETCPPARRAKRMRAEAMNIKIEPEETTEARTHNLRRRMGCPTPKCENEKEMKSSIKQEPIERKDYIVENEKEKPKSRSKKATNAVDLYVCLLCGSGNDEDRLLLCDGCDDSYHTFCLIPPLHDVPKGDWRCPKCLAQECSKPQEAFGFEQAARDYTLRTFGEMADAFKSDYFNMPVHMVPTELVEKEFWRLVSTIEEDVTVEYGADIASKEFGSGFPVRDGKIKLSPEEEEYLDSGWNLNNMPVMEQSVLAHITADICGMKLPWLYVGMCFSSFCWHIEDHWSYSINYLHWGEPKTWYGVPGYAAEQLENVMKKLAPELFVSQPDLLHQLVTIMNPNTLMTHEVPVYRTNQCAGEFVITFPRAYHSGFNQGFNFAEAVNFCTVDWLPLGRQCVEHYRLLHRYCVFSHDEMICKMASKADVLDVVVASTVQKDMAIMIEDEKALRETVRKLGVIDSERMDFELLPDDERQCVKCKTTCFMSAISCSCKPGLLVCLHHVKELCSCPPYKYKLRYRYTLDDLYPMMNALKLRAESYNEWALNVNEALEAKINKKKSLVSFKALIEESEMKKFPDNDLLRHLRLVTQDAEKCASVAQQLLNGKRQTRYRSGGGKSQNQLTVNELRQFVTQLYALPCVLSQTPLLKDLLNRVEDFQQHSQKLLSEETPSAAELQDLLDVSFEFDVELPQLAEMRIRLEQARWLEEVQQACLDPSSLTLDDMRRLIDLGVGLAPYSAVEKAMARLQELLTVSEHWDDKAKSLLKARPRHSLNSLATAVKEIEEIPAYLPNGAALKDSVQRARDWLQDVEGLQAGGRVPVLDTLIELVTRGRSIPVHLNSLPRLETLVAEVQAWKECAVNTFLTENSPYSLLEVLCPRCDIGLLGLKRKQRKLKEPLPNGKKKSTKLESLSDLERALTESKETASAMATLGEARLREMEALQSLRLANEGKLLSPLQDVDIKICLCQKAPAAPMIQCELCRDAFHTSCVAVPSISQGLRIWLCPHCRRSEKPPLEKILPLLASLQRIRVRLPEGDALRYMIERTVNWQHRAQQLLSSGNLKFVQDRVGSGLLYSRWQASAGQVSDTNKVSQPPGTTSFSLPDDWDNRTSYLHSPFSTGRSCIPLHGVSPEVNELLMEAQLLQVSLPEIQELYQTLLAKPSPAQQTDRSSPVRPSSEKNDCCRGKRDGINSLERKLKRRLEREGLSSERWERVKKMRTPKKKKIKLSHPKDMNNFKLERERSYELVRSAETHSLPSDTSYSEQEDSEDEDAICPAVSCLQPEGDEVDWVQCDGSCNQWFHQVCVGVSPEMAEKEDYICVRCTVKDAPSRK

The target in this assay is Lysine-specific demethylase 5B (Homo sapiens) (UniProt Q9UGL1). The assay can be described thus: Primary screen for KDM5B Histone Demethylases FDH-coupled qHTS. Further: nearly all actives have a fitted effect of over 70% in size. As to conditions: FDH-coupled NADH fluorescence (FDH is formaldehyde dehydrogenase); series mostly up to 57.7 µM. From the text:
Assay Submitter (PI): Qin Yan, Ph.D. (Yale University) and Xiaodong Cheng, Ph.D. (MD Anderson) This project was funded as part of the NCI NEXT Program and Chemical Biology Consortium (CBC) The histone demethylases, KDM5A and KDM5B catalyze the demethylation of lysine 4 on histone H3 (H3K4me3/2). They are overexpressed in a variety of cancers and have been implicated in cancer cell growth, metastasis, drug resistance, and tumor growth. KDM5A is amplified and overexpressed in breast and gastric cancer; and is translocated in leukemia. While KDM5B is highly expressed in human mammary tumors and breast cancer cell lines, but not in normal adult breast tissue. Moreover, knockdown of KDM5B leads to upregulation of tumor suppressor genes, including BRCA1. The goal of this project is to employ qHTS to identify selective small molecule inhibitors of KDM5A/B demethylase activity to better understand the role of KDM5 in cancer and to develop novel therapies. We employed an FDH-coupled assay previously reported by Sakurai et al. to monitor in vitro KDM5 demethylase activity. Compounds showing dose response inhibition are re-acquired, validated, and tested for non-specific interference with the formaldehyde dehydrogenase (FDH) counterscreen. True inhibitors are validated using an AlphaLisa secondary screen, which employs an H3K4(me2-1)-specific antibody to monitor demethylation of a biotin-tagged H3K4(me3) peptide substrate. Inhibitors are profiled against KDM4A and KDM6A AlphaLisa counterscreens to determine level of demethylase specificity; and against the TruHits counterscreen to eliminate non-specific inhibitory activity on the AlphaLISA detection method. Selective inhibitors identified from the primary and secondary screening are tested in cells using immunofluorescence to monitor global H3K4 tri-methylation as a measure of KDM5A/B inhibition. Early Translation Branch (ETB) National Center for Advancing Translational Sciences (NCATS), Rockville, MD National Institute of Health (NIH), Bethesda, Maryland [1] Sakurai, M et al. A miniaturized screen for inhibitors of Jumonji histone demethylases. Mol Biosyst. 2010 Feb;6(2):357-64. doi: 10.1039/b912993f. Epub 2009 Oct 8.
Materials: 1536-well Black, solid bottom, medium binding assay plate is purchased from Greiner Bio-one. The enzymes (KDM5B) and substrate (H3K4me3/2) are provided by the principal investigators. The buffer for this assay is composed of 50mM HEPES at pH 7.5 with 0.01% Tween-20. FDH coupled Demethylase qHTS protocol: Three microliter enzyme mix (buffer + 200nM KDM5BDeltaAP final concentration) is dispensed into the assay plate using the BioRAPTR Flying Reagent Dispenser (FRD; […]). Compound (at various final concentration) and control solution is pin transferred to the assay plate using the Kalypsys 1536-pin tool apparatus. The assay plate is incubated for 10 min at room temperature followed by addition of 1uL substrate mix (buffer + 100uM ascorbic acid, 50uM ferrous ammonium sulfate, 12.5uM H3K4Me3, 25uM a-ketoglutarate, 0.25 mM NAD+, 0.25 U/mL formaldehyde dehydrogenase using the FRD yielding a total reaction volume of 4 uL. Initial fluorescence (Read1) is detected using the PerkinElmer ViewLux plate reader equipped with 340 nm excitation and 450 nm emission filters. The final fluorescence (Read2) signal is obtained after 30 min of room temperature incubation. Delta RFU is calculated (Read2 - Read1) and is used to generated dose response curves.
Background: In qHTS, concentration-response curves come from the screen itself.
Take `CN1[C@@H](CCC(=O)N2CCN(c3ccccn3)CC2)CNC(=O)[C@@H]2[C@H]1CCN2Cc1csnn1`: the Potency is 28.2 µM (active). As for `Cc1cccc(C(=O)N2CCC(OC3CCN(Cc4ccccc4)CC3)CC2)c1`, the Potency entry was “inactive”. As to `Cc1cn2nc(C(=O)Nc3ccc(F)cc3F)cc2c(N(C)Cc2ccccc2)n1`, the Potency entry was “inactive”. The result for `Cc1ccc(C(=O)c2ccccc2C(=O)OCc2c(Cl)cccc2Cl)cc1` reads “inactive”; that for `CCc1ccc(N/C(N)=N/c2nc(C)cc(C)n2)cc1`, “inactive”.

As for `O=C(CS(=O)(=O)Cc1coc(-c2ccc(F)cc2)n1)NC1CCCCCC1`, the Potency result was “inactive”.

As for `Oc1ccc(-c2nc(-c3ccccc3F)cs2)cc1`, the Potency entry is “inactive”. As for `CCCC1(CCC)NC(=O)N(Cc2ncc(-c3ccccc3)o2)C1=O`, the Potency result was “inactive”. Take `O=C(Nc1ccsc1)N[C@H]1C[C@H]2C(=O)NC[C@@H](CCC(=O)N3CCC(O)CC3)N2C1`: the Potency result was “inactive”.

For `COc1ccccc1C(=O)NCCC(=O)N(C)Cc1cccnc1`, the Potency result is “inactive”. For `CCC(=O)Nc1ccc2nnc(-c3ccc(C(=O)Nc4ccc(OC)cc4)cc3)n2c1`, the Potency was 25.1 µM (active). The result for `Cc1ccccc1-c1cc(C(=O)NCCN2CCNC2=O)c2c(c1)N(C)CCO2` reads 39.8 µM (active). To `Cc1occc1-c1nnc(SCC(=O)c2cc(C)n(C3CC3)c2C)n1C` belongs “inactive”; to `Cc1ccc(NC(=O)N2CCC(OC3CCN(S(C)(=O)=O)CC3)CC2)cc1F`, “inactive”; to `Cc1cccc(C(=O)N2CCCN(c3nnc4ccccn34)CC2)c1`, 28.2 µM (active).

With `COCCSCC(=O)N1CCOC(C)(C)C1`, the Potency entry was “inactive”.

In the case of `O=c1oc2ccccc2cc1-c1nc(-c2ccc(F)cc2)no1`, the Potency entry is “inactive”. To `CCc1nn(C(C)C(=O)NCc2ccccc2Cl)c(=O)c2cc3occc3n12` (centres undefined) belongs “inactive”; to `Cc1cn2nc(C(=O)Nc3ccc(F)cc3C)cc2c(N(C)Cc2ccccc2)n1`, 20 µM (active); to `CC(C)C(=O)NC(Nc1ccccc1Cl)(C(F)(F)F)C(F)(F)F`, “inactive”. Take `CC(=O)Nc1ccc(S(=O)(=O)Nc2c(NC3CCCC3)c3ccccc3oc2=O)cc1`: the Potency result was “inactive”.

As to `CC(C)CNC(=O)N1C[C@@H](Oc2cccnc2)C[C@H]1C(=O)N1CCOCC1`, the Potency entry is “inactive”.

With `COc1nc2nc(CCc3ccccc3)n(C)c2cc1-c1cncnc1`, the Potency result was “inactive”. As to `O=C(COC(=O)c1cc2ccccc2[nH]1)NCc1ccc(F)cc1`, the Potency result was “inactive”. For the compound `Cc1ccsc1C(=O)N1CCCC2(C1)Nc1cccnc1NC2=NC1CCCC1` (centres undefined), the Potency is 25.1 µM (active). `Cc1sc(NCCC(C)C)nc1-c1ccc(NS(C)(=O)=O)cc1`: the Potency entry was “inactive”. As to `CCOC(=O)c1ccoc1CN1CCCC(O)C1` (centres undefined), the Potency entry is “inactive”.

With `O=C(CSc1nc2ccccc2s1)Nc1ccc2c(c1)CCC2`, the Potency result was “inactive”.

In the case of `Cc1ccc(NC(=O)c2ccccc2SCC(=O)NC2CC2)c(C)c1`, the Potency entry is “inactive”. To `COc1ccc(CC(=O)NC2CCN(c3cc(-c4ccccc4)[nH]n3)CC2)cc1` belongs “inactive”; to `CNS(=O)(=O)c1ccc(NC(=O)Nc2ccc3c(c2)OCO3)cc1`, “inactive”. `COc1cccc(-c2cc(C(=O)NCc3cc(C)on3)c3c(c2)N(C)CCO3)c1OC`: the Potency is 28.2 µM (active).

Consider `O=C(c1ccc(Cl)cc1)N(Cc1ccco1)c1ccc(O)cc1`, for which the Potency result was “inactive”. In the case of `NC(=O)c1ccc(OC2CCN(C(=O)CCc3ccccc3)C2)nc1` (centres undefined), the Potency entry is “inactive”. For `CCCCCCCCCCS(=O)(=O)CCSC(=N)N`, the Potency result is “inactive”. For the compound `COc1ccccc1C(=O)N1CCN(c2cc(C(F)(F)F)ncn2)CC1`, the Potency entry was “inactive”.

Take `N#Cc1cccnc1-c1cccc(C(=O)O)c1`: the Potency result was “inactive”. `Cc1ccc(C(=O)N2CCC3(CC2)CC(=O)c2ccccc2O3)cc1`: the Potency was 25.1 µM (active). As to `COc1ccc(CNC(=O)COC(=O)C(CCSC)N2C(=O)c3ccccc3C2=O)cc1` (centres undefined), the Potency result is “inactive”.

Consider `CC(=O)Nc1cccc(-c2nnc3n2CCCC3)c1`, for which the Potency entry was “inactive”.

`CCc1cc(CC)n(-c2nc3c(c(=O)n(C)c(=O)n3C)n2C)n1`: the Potency result was “inactive”. On to `COc1ccccc1C(=O)N1CCC2(CC1)C(=O)Nc1ccccc12`, for which the Potency result is “inactive”. On to `CN(Cc1ccc(F)cc1)C(=O)Cn1nc(C(=O)O)c2ccccc2c1=O`, for which the Potency entry is “inactive”. With `CCC(=O)c1ccc(OC(=O)c2nn(C(C)C)c(=O)c3ccccc23)cc1`, the Potency entry was “inactive”. For the compound `CC(=O)c1ccc(N2CCN(C(=O)CCNC(=O)Cn3ccc4ccccc4c3=O)CC2)cc1`, the Potency entry was “inactive”. As to `O=C(c1n[nH]c(=O)c2ccccc12)N1CCCCCC1c1nnc(-c2ccccc2)o1` (centres undefined), the Potency entry is “inactive”. For the compound `Cc1cccc(C)c1NC(=O)CSc1nc2c(cc1C#N)CCCC2`, the Potency result is “inactive”. To `COCC1CN(C(C)=O)CC12CCN(Cc1ccccc1OC)CC2` (centres undefined) belongs “inactive”; to `Cc1cccc(C)c1-c1nc(C(=O)NCc2ccc(F)cc2)n2ccccc12`, 28.2 µM (active). Regarding `Cc1oc2ccn(Cc3cccc(F)c3)c(=O)c2c1C(=O)NCc1cccnc1`, the Potency result was “inactive”.

For `Cc1cnc(CCNC(=O)c2ccco2)n1C1CCC1`, the Potency result is “inactive”. Take `CC(=O)N1CCN(c2cc(-c3noc([C@@H]4CCCN4Cc4ccccc4)n3)ccn2)CC1`: the Potency was 35.5 µM (active). For the compound `C=CCNC(=O)C[C@@H]1CCN(C(=O)c2cccnc2)C[C@@H]1CC`, the Potency result is “inactive”. Turning to `O=C(NC1CCCN(c2cc(-c3ccc(F)cc3)[nH]n2)C1)c1ccc(Br)cc1` (centres undefined), the Potency entry was “inactive”.
